# In PubChem BioAssay (NCI):
# “And” between values parts separate entries of the source, which are not always exact repeats. Equal values may be shown once. This is part of a sample that, as a whole, favours compounds with a hit. Of some 83,000 tested, about 20% had one in any assay.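 48-hour exposure, single concentration, 96-well plates; percent growth endpoint where 0 means no net growth. Active: below 10.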 A number with no mark means an inactive call. The source made the active and inactive calls.
# Tests used:
# Assay in all cases: NCI-60 one-dose screen, 48 h (100 = growth as untreated, 0 = no growth, -100 = all killed)
# Conditions in all cases: 10 µM unless noted
# NCI-H23 lung = test system: NCI-H23 lung
# NCI-H226 lung = test system: NCI-H226 lung
# NCI-H322M lung = test system: NCI-H322M lung
# HOP-62 NSCLC = test system: HOP-62 NSCLC
# NCI-H460 lung = test system: NCI-H460 lung
# HOP-92 NSCLC = test system: HOP-92 NSCLC
# NCI-H522 lung = test system: NCI-H522 lung
# A549/ATCC NSCLC = test system: A549/ATCC NSCLC
# 786-0 renal = test system: 786-0 renal
# COLO 205 colon = test system: COLO 205 colon
Compound,growth (NCI-H23 lung),growth (NCI-H226 lung),growth (NCI-H322M lung),growth (HOP-62 NSCLC),growth (NCI-H460 lung),growth (HOP-92 NSCLC),growth (NCI-H522 lung),growth (A549/ATCC NSCLC),growth (786-0 renal),growth (COLO 205 colon)
CC1=C(C(=O)OCc2ccccc2)C(c2cccc3ccccc23)n2c(nc3ccccc32)N1 (stereo not drawn),46.4%,19.4%,36.6%,38.3%,9.99% (active),64.6%,-42.2% (active),33.9%,30.3%,13.9%
COc1cc(C=O)ccc1Oc1nc(Nc2ccc(F)cc2)nc(N(C)C)n1,59.8% and 65.8%,75.4% and 81.6%,96.5% and 78.9%,90% and 85.7%,80.2% and 52.3%,87.3% and 65.7%,88.6% and 82.1%,95.1% and 91%,78.4% and 52%,110% and 103%
CC(C)C[C@H](NC(=O)[C@@H]1CCCCCCCCCCC(=O)N[C@@H](CC(=O)N2CCC[C@@H]2C2CCCC2)C(=O)N1)B(O)O,-83.3% (active),-33.3% (active),-59.8% (active),-14.7% (active),0.61% (active),-63.2% (active),-49.1% (active),1.48% (active),-43.8% (active),-64.6% (active)
Cc1cccc(-c2ccccc2Oc2ccc3nnc(Cl)n3n2)c1,96.8%,103%,99.9%,114%,109%,130%,102%,98.7%,98.8%,127%
O=C(N/N=C/c1ccc(B(O)O)s1)c1[nH]c2ccc(Br)cc2c1-c1ccccc1,-94.9% (active),-45.2% (active),-79.1% (active),-69.8% (active),-76% (active),-60.2% (active),-83% (active),-62.8% (active),-66.2% (active),-81.8% (active)
O=C(Nc1ccc(-c2ccc3c(c2)NC(=O)/C3=C\c2ccc[nH]2)cc1)Nc1ccc(Cl)c(Cl)c1,37.8%,78.1%,73.4%,61.9%,17.4%,88.5%,63%,62%,35.9%,58%
COc1ccc(-c2nc3ccc(-c4nnc(SCc5ccccc5)o4)cc3[nH]2)cc1,8.09% (active),-76.5% (active),0.722% (active),-72.7% (active),-15.7% (active),20.9%,-16.2% (active),-5.6% (active),-62.5% (active),44.6%
FC(F)(F)c1cc2c(Cl)ncnc2n1CCN1CCCCC1,34.8%,97.8%,64.2%,76.3%,57.9%,94.3%,-80.1% (active),95.5%,92.5%,75.2%
O=[N+]([O-])c1cccc(-c2nnc3c(/C=C/c4ccc(F)cc4)nc4ccccc4n23)c1,91.7%,98.6%,101%,97.9%,90.3%,80%,81%,95%,93.5%,126%
COC(=O)c1cc(C(=O)C(Br)Br)n2c1ccc1c3ccccc3ccc12,69%,64.2%,89.4%,56.7%,18.4%,54.3%,60.2%,40.8%,64.6%,55.3%
Cc1cc(C(NC(=O)CCCCCNc2cccc3c2C(=O)N(C2CCC(=O)CC2=O)C3=O)c2cccc(N(C)C)c2)c(O)c2ncccc12 (stereo not drawn),24%,-1.45% (active),13.7%,-22.6% (active),5.72% (active),-10.4% (active),13%,11.7%,2.23% (active),7.54% (active)
COc1ccc(C2=Nc3c(N)nc(N)nc3NC(c3ccc(Oc4nc(Nc5ccc(F)cc5)nc(N(C)C)n4)c(OC)c3)C2)cc1 (stereo not drawn),88.4%,77.4%,104%,82.5%,71%,16.6%,88%,75.5%,52.6%,91.6%
NS(=O)(=O)c1ccc(N2N=C(c3ccc(NC(=O)Nc4ccccc4)cc3)CC2c2ccc(Br)cc2)cc1 (stereo not drawn),-95.2% (active),-84.2% (active),-87.3% (active),-70.3% (active),-83.9% (active),-87% (active),-79.7% (active),-57.7% (active),-85.7% (active),-53.5% (active)
Cc1ccc(N=Nc2c(N)nn3c(-c4cc5ccccc5oc4=O)ccnc23)cc1,28%,33.4%,51.6%,48.5%,50%,49.9%,64.9%,45.1%,53.4%,6.35% (active)
Cn1cc(-c2cc(N)n3nc(-c4c[nH]c5ccccc45)cc3n2)c2cc(Cl)ccc21,-70.7% (active),16.6%,-35.3% (active),-73.7% (active),-59.5% (active),-68.5% (active),-71.9% (active),-37.8% (active),-67.8% (active),-90.8% (active)
CC(C)(C)OC(=O)N1C/C(=C\c2ccc(F)cc2)C(=O)/C(=C/c2ccc(F)cc2)C1,-77.7% (active),-43.8% (active),29.6%,14.6%,1.19% (active),-30.5% (active),-89% (active),35.3%,-74.8% (active),-47.2% (active)
Cn1cc(-c2cc3nc(-c4cn(C)c5ncccc45)cc(N)n3n2)c2cc(F)ccc21,21.2%,3.92% (active),52.1%,-14.7% (active),37.6%,-0.741% (active),22.7%,19.6%,17.6%,47.1%
COC(=O)c1ccc(-c2c(-c3ccccc3)c(F)c3oc(C(=O)OC)c(N)c3c2-c2ccccc2)cc1,87%,100%,97.1%,94%,99.7%,85.1%,83.4%,98.9%,103%,99.7%
COc1ccc(C(=O)/C=C/c2ccc3c(c2)OCCO3)cc1S(N)(=O)=O,–,116%,84.6%,29.7%,68.3%,94.5%,43.8%,47.6%,76.5%,91.9%
CS(=O)(=O)Nc1cccc(-n2c(COc3ccc(OC(F)(F)F)cc3)nc3ccccc32)c1,–,83.3% and 103%,101% and 121%,96.2% and 97.2%,110%,59.6% and 108%,84.8% and 101%,96.1% and 111%,110% and 103%,100% and 113%
Cc1nn(-c2ccccc2)c2nc(C)n(C(=O)N/N=C/c3ccccc3)c(=O)c12,–,87.5%,103%,102%,106%,99.4%,97.9%,101%,97.1%,118%
Cc1[nH]nc2ccc3nc(-c4cn[nH]c4C(F)(F)F)c4c(c3c12)CCCC4,–,-5.98% (active),2.15% (active),5.21% (active),1.29% (active),-18.3% (active),-54% (active),-2.97% (active),-21.2% (active),-18.6% (active)
O=c1[nH]c2ccccc2cc1COc1ccc(Nc2nccc(-c3ccc(Cl)cc3)n2)cc1,–,103%,107%,87.1%,103%,97.7%,89.1%,101%,88.2%,116%
COc1ccc(NC(=O)Cn2c(/C=C/c3cccc(OC)c3)nc3ccccc3c2=O)cc1,–,1.28% (active),42.3%,-11.5% (active),15.2%,3.74% (active),27.3%,12.8%,-70.7% (active),71.6%
O=C(Cn1c(-c2ccccc2)nc2ccccc21)N=Nc1c(O)[nH]c2ccc(Cl)cc12,–,-62.1% (active),5% (active),-58.6% (active),3.44% (active),-41.7% (active),40.5%,6.42% (active),-18.5% (active),-40.3% (active)
